Active and inactive are the calls of the source. How the source made its calls: active means hit-call score of the fitted dose curve at least 0.9, where 1 is the maximum; inactive means score below 0.9.
biological target: Hypoxia-inducible factor 1-alpha (Homo sapiens) (UniProt Q16665); test: ATG_HIF1a_CIS: Attagene CIS-FACTORIAL HepG2 Assay for human Hypoxia Inducible Factor 1 (HIF1A) (AID 2282951); conditions: HepG2 Attagene cis-factorial HIF1a reporter transcription; actives raise or lower the signal
Sequence (Q16665 whole entry, looked up): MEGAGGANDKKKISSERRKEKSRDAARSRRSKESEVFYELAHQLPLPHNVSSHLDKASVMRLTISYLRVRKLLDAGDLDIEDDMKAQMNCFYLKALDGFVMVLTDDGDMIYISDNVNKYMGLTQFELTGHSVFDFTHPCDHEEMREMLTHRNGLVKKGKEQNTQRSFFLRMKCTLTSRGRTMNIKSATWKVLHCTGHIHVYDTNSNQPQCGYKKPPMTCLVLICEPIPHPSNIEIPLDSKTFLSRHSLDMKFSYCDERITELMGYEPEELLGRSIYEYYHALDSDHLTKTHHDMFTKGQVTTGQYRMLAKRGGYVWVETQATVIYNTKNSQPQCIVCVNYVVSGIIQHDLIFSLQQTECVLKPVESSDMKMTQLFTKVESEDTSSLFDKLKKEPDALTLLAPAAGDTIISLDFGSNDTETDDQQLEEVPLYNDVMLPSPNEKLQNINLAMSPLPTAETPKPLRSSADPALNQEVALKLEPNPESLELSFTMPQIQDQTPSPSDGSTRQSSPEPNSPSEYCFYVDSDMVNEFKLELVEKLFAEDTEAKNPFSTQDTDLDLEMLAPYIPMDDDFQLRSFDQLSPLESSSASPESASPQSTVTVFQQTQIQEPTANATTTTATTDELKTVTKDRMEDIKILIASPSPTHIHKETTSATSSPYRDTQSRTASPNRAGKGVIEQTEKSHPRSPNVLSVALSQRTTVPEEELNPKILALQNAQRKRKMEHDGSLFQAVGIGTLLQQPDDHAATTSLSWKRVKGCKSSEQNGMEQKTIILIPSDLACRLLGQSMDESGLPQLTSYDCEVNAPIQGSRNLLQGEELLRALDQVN
Protocol: ATG_CIS is a cell-based, multiplexed-readout assay that uses HepG2, a human liver cell line, with measurements taken at 24 hours after chemical dosing in a 24-well plate.ATG_HIF1a_CIS is one of 52 assay component(s) measured or calculated from the ATG_CIS assay. It is designed to make measurements of mRNA induction, a form of inducible reporter, as detected with fluorescence intensity signals by Reverse transcription polymerase chain reaction (RT-PCR) and Capillary electrophoresis technology.Data from the assay component ATG_HIF1a_CIS was analyzed into 1 assay endpoint. This assay endpoint, ATG_HIF1a_CIS, was analyzed with bidirectional fitting relative to DMSO as the negative control and baseline of activity. Using a type of inducible reporter, measures of mRNA for gain or loss-of-signal activity can be used to understand the reporter gene at the transcription factor-level as they relate to the gene HIF1A. Furthermore, this assay endpoint can be referred to as a primary readout, because this assay has produced multiple assay endpoints where this one serves a reporter gene function. To generalize the intended target to other relatable targets, this assay endpoint is annotated to the dna binding intended target family, where the subfamily is basic helix-loop-helix protein.
Human liver HepG2 cells are transiently transfected with multiple reporter transcription units (MRTUs) in 6-well plates using FuGene 6 reagent (Roche; 3 ml FuGene/1 mg DNA). The MRTU constructs are regulated by a cis-regulating element (promoter). […] A major difference between the CIS and TRANS system is that in CIS activities of endogenous TFs are measured, whereas the TRANS assay evaluates changes in activities of exogenous, chimeric NR-Gal4 proteins. […] At the end of 24 hour incubation, total RNA was isolated using TriZol reagent (Invitrogen). The isolated RNA is then reverse-transcribed using oligo(dT) primer and Mo-MLV reverse transcriptase (Invitrogen) with DNAse I (Ambion) treatment for 30 min. The one-tenth of the produced cDNA was amplified by PCR using Taq DNA polymerase (Invitrogen) and two reporter sequence-specific primers. The PCR products were fluorescently labeled by primer extension with 6-arboxyfluorescein (6-FAM) 5'-labeled reporter sequence-specific primer (2 min at 95 C, 20 s at 68 C and 10 min at 72 C) and these products were digested with 5U of HpaI (New England Biolabs) for 2h at 37 C. The fragments were purified using Qiaquick PCR columns (Qiagen), analyzed on an ABI 3130xL genetic analyzer (Applied Biosystems) with peak positions identified by using a set of X-rhodamine (ROX)-labeled MapMarker1000 molecular weight standards (BioVentures). The raw capillary electrophoresis data was processed using Attagraph software (Attagene).

SMILES | outcome | AC50
COCCCN | inactive | 
CCO[Si](OCC)(OCC)c1ccccc1 | inactive | 
CC(C)CC(=O)O | inactive | 
O=C(O)c1ccccc1C(=O)O | inactive | 
Nc1nnc(-c2ccc([N+](=O)[O-])o2)o1 | inactive | 
CCCCCCC1CCC(=O)O1 (stereo not given) | inactive | 
CCO[Si](CCCN)(OCC)OCC | inactive | 
COc1ccc2ccccc2c1 | inactive | 
CC1=NN(c2cc(Cl)c(S(=O)(=O)O)cc2Cl)C(=O)C1N=Nc1ccc(S(=O)(=O)O)cc1 (stereo not given) | inactive | 
CCCCCC[C@@H](O)C/C=C\CCCCCCCC(=O)O | inactive | 
CCOC(=O)c1ccccc1 | inactive | 
CC(=O)OC(C)(C)Cc1ccccc1 | inactive | 
CCCCCCCCCCCCCCCCCC[N+](C)(C)C | inactive | 
CCCC(=O)OC | inactive | 
COC(=O)c1ccccc1 | inactive | 
Cc1cccnc1 | inactive | 
CC[N+](CC)(CC(=O)Nc1c(C)cccc1C)Cc1ccccc1 (tested in a mixture with another compound) | inactive | 
O=C(c1ccccc1)c1ccccc1O | inactive | 
COC(=O)[C@]1(C)CCC[C@@]2(C)[C@H]1CC=C1C=C(C(C)C)CC[C@@H]12 | inactive | 
CCCCCCC1CCCC(=O)O1 (stereo not given) | inactive | 

SMILES | outcome | AC50
CCCCCCCCCCC1CO1 (stereo not given) | inactive | 
Oc1cccc2ccccc12 | inactive | 
COC(OC)C(C)c1ccccc1 (stereo not given) | inactive | 
Cc1cc(C)c(S(=O)(=O)O)cc1N=Nc1cc(S(=O)(=O)O)c2ccccc2c1O | inactive | 
O=C(O)Cc1c[nH]c2ccccc12 | inactive | 
O=C(O)/C=C/C(=O)O | inactive | 
Brc1ccc(Oc2ccc(Br)cc2)cc1 | inactive | 
COC(=O)/C=C\C(=O)OC | inactive | 
Sc1nc2ccccc2s1 | inactive | 
Oc1ccc(Cl)cc1C1CCCC1 | inactive | 
Clc1ccccn1 | inactive | 
O=C(O)c1cc(Cl)cc(Cl)c1O | inactive | 
CN(C)Cc1cc(C(C)(C)C)c(O)c(C(C)(C)C)c1 | inactive | 
CCCC[N+]1(C)CCCC1 | inactive | 
c1ccc2c(c1)Oc1ccccc1S2 | inactive | 
CC1=CCCC(C)(C)C12CCC(C)O2 (stereo not given) | inactive | 
CC(=O)c1nccs1 | inactive | 
CC(C)(C)NC(=O)[C@@H]1CN(Cc2cccnc2)CCN1C[C@@H](O)C[C@@H](Cc1ccccc1)C(=O)N[C@H]1c2ccccc2C[C@H]1O | inactive | 
O=C(OCc1ccccc1)c1ccccc1 |  | 175 µM (active)
O=C(O)c1nc(Cl)c(Cl)c(Cl)c1Cl | inactive | 
